15-hLO-2 inh: 15-hLO-2 (ALOX15B) enzyme inhibition. Potency, µM (highest dose often 57.1 µM), for inactives: top-dose activity change, negative = inhibition, hits mostly inhibitors. purified 15hLO-2, xylenol orange hydroperoxide absorbance. 110,000 compounds, 0.56% hits. O15296. AID 881; note: potency is the fitted concentration of half-maximal effect; nearly all actives have a fitted effect of over 60% in size
Target sequence (O15296 whole entry, looked up): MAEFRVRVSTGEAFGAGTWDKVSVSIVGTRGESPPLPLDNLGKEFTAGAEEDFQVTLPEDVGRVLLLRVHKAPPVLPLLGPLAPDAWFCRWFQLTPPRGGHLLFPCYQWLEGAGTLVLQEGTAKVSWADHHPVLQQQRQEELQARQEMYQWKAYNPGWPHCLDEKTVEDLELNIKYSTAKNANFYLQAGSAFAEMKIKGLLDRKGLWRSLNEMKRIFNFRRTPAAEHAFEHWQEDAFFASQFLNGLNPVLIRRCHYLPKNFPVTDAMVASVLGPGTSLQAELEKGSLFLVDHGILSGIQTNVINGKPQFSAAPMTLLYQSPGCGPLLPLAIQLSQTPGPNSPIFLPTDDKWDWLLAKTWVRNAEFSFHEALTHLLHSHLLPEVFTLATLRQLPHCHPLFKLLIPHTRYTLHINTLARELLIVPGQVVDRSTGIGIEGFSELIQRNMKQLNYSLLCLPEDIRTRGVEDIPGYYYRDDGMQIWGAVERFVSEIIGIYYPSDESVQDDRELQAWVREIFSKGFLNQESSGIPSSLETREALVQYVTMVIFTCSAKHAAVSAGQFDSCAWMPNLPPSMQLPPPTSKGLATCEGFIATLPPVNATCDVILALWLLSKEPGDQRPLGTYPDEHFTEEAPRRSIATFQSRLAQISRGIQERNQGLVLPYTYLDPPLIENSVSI
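Purified human 15hLO-2 (50 nM final) preincubated with compounds 15 min at room temperature in 25 mM Hepes pH 7.5, 0.01% Triton X-100, then 45 uM arachidonic acid added for 90 min; hydroperoxide detected via ferrous/xylenol orange, 573/405 nm absorbance ratio.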
12-hLO inh: blocks human 12-lipoxygenase activity; P18054; purified 12-hLO, xylenol orange hydroperoxide absorbance; Potency, µM (top dose mostly 57.1 µM), for inactives: at the top dose activity change, negative = inhibition, actives largely listed as inhibitors; 150,000 compounds, 0.12% hits; note: potency is the fitted concentration of half-maximal effect; nearly all actives have a fitted effect of over 55% in size
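Hydroperoxide formation by human 12-lipoxygenase from 40 uM arachidonic acid was followed colorimetrically via ferric-xylenol orange complex, using the 573/405 nm absorbance ratio. Enzyme concentration was 150 nM, with 30 min reaction at room temperature.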
PNC inhibitor: blocks assembly of the perinucleolar compartment; PC3M PTB-GFP, PNC prevalence imaging, 16 h; stronger effect = lower value; activity change (PNC), negative = inhibition, % at 10 µM; 140,000 compounds, 3.1% hits;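 active = readout at or below -70, meaning at least 70% loss of cells showing the perinucleolar compartment, a nuclear body marking cancer cells; inconclusive = readout between -30 and a set limit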;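 note: plate controls were DMSO wells for no effect and camptothecin positive control wells for full effect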
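Compounds are pinned in duplicate onto adhered PC3M cells stably expressing GFP-tagged PTB and incubated 16 h at 37 C. Cells are then fixed, nuclei stained with Hoechst, and PNC-positive cells counted.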
Numbers without * were called inactive; ? = inconclusive; nt = no result given; [ ] = another dose, or the depositor's remark. Shown are actives, neighbours in structure and some others; about 3.2% of the full set was active somewhere. Unless noted, calls come from the whole dose curve; as a rule, active = well fitted curve in the direction sought with a large enough effect; inconclusive = small, poorly fitted or top-dose-only effect, or another doubt; inactive = no such curve, though single readings can be large; an effect the other way counts as inactive or inconclusive. Unless noted, % is set by controls: 0 for no effect and ±100 for the full control effect.

SMILES | 15-hLO-2 inh | 12-hLO inh | PNC inhibitor
CCCCC/C=N\NC(=O)Cc1ccc([N+](=O)[O-])cc1 | nt | -8% | -95*
CN1CCN(C2=Cc3ccccc3Sc3cc(F)c(F)cc32)CC1 | nt | -1% | -88*
Cc1cc(OCC(=O)C(C)(C)C)c2c(C)c(C)c(=O)oc2c1 | -1% | -2% | -100*
COc1ccc(Cc2nnc3c4cnn(C)c4ncn23)cc1 | -1% | 3% | -86*
O=C(NCc1ccccn1)c1ccc(Cn2cc(Br)cn2)o1 | -15%[11.4 µM] | 11% | 17
CN(Cc1ccccc1)c1nc(-c2ccc([N+](=O)[O-])cc2)nc2ccccc12 | 8% | 2% | -98*
CCC1=C2CC[C@H]3C(=O)N(c4ccccc4)C(=O)[C@H]3[C@H]2[C@@]2(Cc3ccccc3)C(=NCc3ccccc3)OC(=O)N2C1=O | -8% | 2% | nt
Cc1ccc(-n2nc3ccc(NC(=O)/C=C/c4ccco4)cc3n2)cc1 | nt | -3% | 73
COC(=O)N1CCC[C@@]2(CCN(c3ncccn3)C2)C1 | 1% | 0% | nt
CCCCOc1ccc(/C=C/C(=O)Nc2ccc([N+](=O)[O-])cc2C)cc1 | nt | 0% | ?
COc1ccc(NC(=S)NN(C)C(=S)Nc2ccc(OC)cc2)cc1 | nt | -3% | -114*
Nc1nonc1-c1noc(-c2ccccc2)n1 | nt | -1% | -100*
Cc1ccc(C(=O)/C=C/c2ccco2)c(O)c1 | nt | ? | 37
C/C(=N/NC(=O)c1ccoc1C)c1ccc(NC(=O)C2CCCC2)cc1 | nt | -2% | -87*
CCC(C)[C@@H](C(=O)NCC1CCC(C(=O)O)CC1)n1nnc2ccccc2c1=O (stereo partly specified) | 0% | 6% | -5
CN(C)C(CNc1nnnn1-c1ccccc1)c1ccco1 (stereo unspecified) | 5% | 2% | -90*
Nc1nc2c(nc(Br)n2[C@@H]2O[C@H]3COP(=O)(O)O[C@@H]3[C@H]2O)c(=O)[nH]1 | 4% | -3% | nt
O=Cc1c2[nH]c3ccccc3c2cc2[nH]c3ccccc3c12 | nt | 3% | nt
Cc1c(C(=O)NN2CCOCC2)nn(-c2ccc(Cl)cc2Cl)c1-c1ccc(I)cc1 | 23% | -4% | nt
CCCSc1cc(N2CCCC2)nc(-c2ccccc2)n1 | 6% | -10% | -7
CCC/C=C(\CCC)C(NC(=O)CCc1ccccc1)c1ccc(C(F)(F)F)cc1 (stereo unspecified) | -1% | -3% | nt
O=C(/C=N/O)NCc1cccnc1 | -11% | -1% | ?
Oc1c([C@H](Nc2ccccn2)c2ccccc2)ccc2cccnc12 | 27%[11.4 µM] | -8%[11.4 µM] | nt
CCC(Cc1c(I)cc(I)c(N)c1I)C(=O)O (stereo unspecified) | -4% | -2% | nt
O=C(NCC1CCCO1)c1cc2ccccc2[nH]1 (stereo unspecified) | -6% | -5% | -123*
SMILES | 15-hLO-2 inh | 12-hLO inh | PNC inhibitor
COc1ccc(C(=O)N2CCC3(CCCN(Cc4ccc(C#N)cc4)C3)CC2)cc1 | 9% | -13% | nt
c1ccc(-c2nc(-c3ccccc3)c(Nc3ccc4ccccc4c3)o2)cc1 | nt | 0% | nt
Cc1nn(-c2ccccc2)c2nc(-c3ccncc3)cc(C(=O)NCc3ccco3)c12 | 22% | -12% | 4
Cn1c(N2CCOCC2)c(/C=N/OC(=O)c2ccc(F)cc2)c2ccccc21 | -12% | 0% | -99*
Cc1nc2cnc(N3CCNCC3)nc2n(CCC#N)c1=O | -2% | 1% | nt
COC(=O)CSc1nnc(CNC(=O)c2cc(OC)c(OC)c(OC)c2)n1C | -6% | -2% | ?
Cc1ccc2cc(/C=N/Nc3nc4ccccc4[nH]3)c(Cl)nc2c1 | nt | 3% | -88*
COc1cccc(C2CC(=O)N3CN(c4ccccc4F)CSC3=C2C#N)c1 (stereo unspecified) | ? | -18% | -28
Cc1ccc(C)c2c(SC(C)C(=O)NCc3ccco3)nc(-c3ccccc3)nc12 (stereo unspecified) | nt | 29% | -100*
Cc1ccc(C)c(NC(=S)NNC(=O)c2csc3c2CCCC3)c1 | -4% | ? | -27
COc1ccc(NC(=O)/C(C#N)=C/c2ccc(Br)o2)cc1 | -8% | -3% | -1
COc1cccc(NC(=O)N[C@@H](Cc2ccccc2)C(=O)O)c1 | -4%[11.4 µM] | -6% | -19
CCN(c1cccc(C(F)(F)F)c1)S(=O)(=O)c1ccc2c(c1)CCN2C(C)=O | -1% | 1% | -98*
O=C(NN=C1c2ccccc2-c2ccccc21)c1cccc(Br)c1 | nt | 1% | -3
CCOc1ccc(CNc2ccc(N3CCCC3)cc2)cc1 | 5µM* | -29% | 14
S=C(Nc1ccc(Oc2ccc(NC(=S)NC3CCCCC3)cc2)cc1)NC1CCCCC1 | nt | 1.3µM* | ?
CC(/C=C/C(=O)NO)=C\[C@@H](C)C(=O)c1ccc(N(C)C)cc1 | -6%[0.0915 µM] | 1%[0.00818 µM] | nt
COCC(C)NC(=O)CCS(=O)(=O)c1nc(-c2ccc(OC)cc2)cc(C(F)(F)F)n1 (stereo unspecified) | -1% | 1% | -88*
Clc1ccc(Cl)c(OCCCCNCc2ccccc2)c1 | nt | -7% | 23
O=C(Nc1ccc2oc(=O)ccc2c1)c1cc2ccccc2o1 | nt | 10% | -119*
COCCCN=C1NN=C(c2cc(C)n(Cc3ccco3)c2C)CS1 | nt | -6% | -108*
O=S(=O)(c1ccccc1)N1CCC2(CCN(Cc3ccncc3)CC2)CC1 | 7% | -1% | nt
CN(Cc1cc2ccccc2[nH]c1=O)S(=O)(=O)c1ccccc1 | -1% | -5% | 8
COc1ccc(C(=O)OCCN2CCOCC2)cc1OC | 1% | 4% | ?
Cc1nn(-c2ccccc2)c(C)c1/C=N/NC(=O)c1cc(-c2cccs2)[nH]n1 | nt | -1% | -115*
SMILES | 15-hLO-2 inh | 12-hLO inh | PNC inhibitor
CCNC(=O)N1CCOCC1 | -3% | 9% | -5
COc1cc(/C=C/C(=O)OCC(=O)NC(=O)NC23CC4CC(CC(C4)C2)C3)ccc1OCC#N | nt | -1% | ?
C[C@@H](COc1ccc(/C=C\c2ccccc2)cc1)[N+](C)(C)C | -7% | -6% | nt
c1cnc2ccc(C(c3nnnn3C3CCCC3)N3CCSCC3)cc2c1 (stereo unspecified) | nt | 7% | -119*
Cc1cc(C(=O)COC(=O)c2ccc(O)cc2)c(C)n1CC1COc2ccccc2O1 (stereo unspecified) | nt | -3% | -81*
CC1(C)NC(=O)N(CCOCCOc2ccc3ccccc3c2Br)C1=O | -6% | 6% | -111*
Cc1ccn2cc(CSc3ccccc3)nc2c1 | 25% | 1% | -112*
CC1CCc2c(sc3ncnc(N4CCOCC4)c23)C1 (stereo unspecified) | 10% | -5% | -2
CC1=C(C(=O)OCC(C)C)C(c2ccsc2)C2=C(CCCC2=O)N1 (stereo unspecified) | nt | -1% | ?
Cc1ccc(OCCOc2ccc(Br)cc2)c([N+](=O)[O-])n1 | nt | -5% | -22
COCCN1C(=O)c2ccc(C(=O)O)cc2C1=O | 2% | 2% | 20
c1cncc(-c2noc(-c3cccc4ccccc34)n2)c1 | 38% | -10% | -15
Cc1ccc(CNc2nc3c([nH]2)c(=O)n(C)c(=O)n3C)cc1 | 29% | -4% | 1
CSCCC1C(=O)OC2(C)CC(C)(C)NC(=S)N12 (stereo unspecified) | nt | 3% | -100*
